Assay [1] has as its target Peroxisome proliferator-activated receptor gamma (Homo sapiens) (UniProt P37231). Kind of assay: qHTS assay for small molecule agonists of peroxisome proliferator-activated receptor gamma signaling (AID 588536; active = well fitted curve in the direction sought with a large enough effect in the signal ratio, with a control signal flat, not every such curve was filed as active; the % refers to the signal ratio;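 also: 0% = DMSO basal wells and 100% = rosiglitazone at 2 µM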). The procedure, abridged: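 Ratiometric blue/green fluorescence (405 nm excitation; 460 and 530 nm emission) from CCF4-loaded HEK293 reporter cells serves as signal. Exposure to test compounds lasts 16 h at 37 C in medium containing 1% charcoal/dextran-treated serum.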

Assay [2] is described as follows: qHTS assay for small molecule agonists of retinoid X receptor alpha signaling (AID 588544; calls by dose curve;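 as to activation: 0% = DMSO basal wells and 100% = reference agonist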). The note with it: HEK293T RXRa-UAS-bla, beta-lactamase reporter, 18 h; 530 nm emission.
Assay [3] deals with Retinoic acid receptor RXR-alpha (Homo sapiens) (UniProt P19793). The assay is described as above.
Chain of Retinoic acid receptor RXR-alpha (Homo sapiens) (P19793 whole entry, looked up): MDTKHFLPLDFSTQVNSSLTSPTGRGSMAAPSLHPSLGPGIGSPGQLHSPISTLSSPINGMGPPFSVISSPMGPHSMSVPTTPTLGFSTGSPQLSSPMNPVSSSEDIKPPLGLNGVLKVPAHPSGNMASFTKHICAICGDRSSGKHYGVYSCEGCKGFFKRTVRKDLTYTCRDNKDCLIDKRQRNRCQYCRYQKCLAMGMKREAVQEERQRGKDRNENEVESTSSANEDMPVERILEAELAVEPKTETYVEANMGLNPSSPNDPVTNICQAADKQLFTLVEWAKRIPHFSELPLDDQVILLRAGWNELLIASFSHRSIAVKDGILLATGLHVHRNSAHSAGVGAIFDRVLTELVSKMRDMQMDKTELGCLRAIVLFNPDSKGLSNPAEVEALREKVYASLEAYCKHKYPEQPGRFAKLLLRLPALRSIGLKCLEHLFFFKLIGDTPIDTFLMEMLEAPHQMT
In assay [4] the target is Thyroid hormone receptor beta (Homo sapiens) (UniProt P10828). Kind of assay: qHTS assay for small molecule agonists of thyroid hormone receptor beta signaling (AID 588545; calls by dose curve). Put shortly: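 Agonist-mode beta-lactamase reporter assay, HEK 293 cells, 2% charcoal/dextran FBS; cells plated 4 hrs, compound 18 hrs at 37 C, CCF4 2 hrs RT. Normalized to 10 nM T3 (100%) and DMSO (0%); Hill fit gives EC50, efficacy.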
Chain of Thyroid hormone receptor beta (Homo sapiens) (P10828 whole entry, looked up): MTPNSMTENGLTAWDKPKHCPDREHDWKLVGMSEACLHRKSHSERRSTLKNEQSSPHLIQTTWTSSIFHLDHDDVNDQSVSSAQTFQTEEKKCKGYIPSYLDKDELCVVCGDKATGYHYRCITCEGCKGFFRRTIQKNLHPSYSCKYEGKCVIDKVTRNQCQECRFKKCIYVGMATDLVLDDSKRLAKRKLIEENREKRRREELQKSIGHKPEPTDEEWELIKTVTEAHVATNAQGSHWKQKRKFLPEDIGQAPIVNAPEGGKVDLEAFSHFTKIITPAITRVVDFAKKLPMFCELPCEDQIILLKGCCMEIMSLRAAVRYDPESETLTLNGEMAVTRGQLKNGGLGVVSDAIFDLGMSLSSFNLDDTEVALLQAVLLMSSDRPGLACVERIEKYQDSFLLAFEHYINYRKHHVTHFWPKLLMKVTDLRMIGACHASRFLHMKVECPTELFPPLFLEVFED

The nature of assay [5]: qHTS assay for small molecule antagonists of retinoid X receptor alpha signaling (AID 588546; active = well fitted inhibition curve with a large enough effect in the signal ratio, with a control signal flat, not every such curve was filed as active; the % refers to the signal ratio; also: potency is read from the fitted curve at half-maximal effect;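 as to max response: cells stimulated with 9-cis-retinoic acid as agonist; % is scaled to controls: 0 for no effect and ±100 for the full control effect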). As to conditions: HEK293T RXRa-UAS-bla, beta-lactamase ratio, antagonist mode; measured here: W530 green channel, cytotoxicity proxy. Put shortly:
(§1)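 Beta-lactamase reporter inhibition, read as CCF4 fluorescence ratio (ex 405, em 460/530 nm) after 2 h at RT. HEK293T UAS-bla cells, 2500/well, were stimulated with 9-cis-RA at 500 or 100 nM final alongside test compound for 18 h at 37 C.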

In assay [6] the target is Retinoic acid receptor RXR-alpha (Homo sapiens) (UniProt P19793). Described as above. As to conditions: HEK293T RXRa-UAS-bla, beta-lactamase ratio, antagonist mode. Put shortly:
as §1

A short description of assay [7]: qHTS assay for small molecule activators of the p53 signaling pathway (AID 651743; active = well fitted activation curve with a large enough effect in the signal ratio, not every such curve was filed as active; the % refers to the signal ratio; also: series mostly up to about 92 µM; % of control where 0% means no effect). As to conditions: HCT-116 p53RE-bla, beta-lactamase FRET ratio, 16 h; activation: stronger effect = higher value. Put shortly: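 HCT-116 p53RE-bla, 4,000 cells/well; 5 h settle; cpd/DMSO 16 h, 37 C; LiveBLAzer B/G 2 h RT; fluorescence intensity.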
Assay [8] can be described thus: qHTS assay for small molecule activators of the nuclear factor-kappa B (NF-kB) signaling pathway (AID 651749; active = well fitted activation curve with a large enough effect in the signal ratio; the % refers to the signal ratio; also: series mostly up to about 77 µM; % of control where 0% means no effect). The note with it: NF-kB-bla ME-180 cells, beta-lactamase FRET ratio, 16 h; activation: stronger effect = higher value. Put shortly:
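Incubation lasted 16 hr at 37C in 5% CO2 after 23 nL compound addition to ME-180 NF-kB-bla cells. Activation appears as beta-lactamase-mediated FRET loss.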

For assay [9], the target named is Peroxisome proliferator-activated receptor alpha (Homo sapiens) (UniProt Q07869). The experiment in a line: qHTS assay for small molecule agonists of the peroxisome proliferator-activated receptor alpha (PPARalpha) signaling pathway (AID 651778). Also: % of control where 0% means no effect. As to conditions: PathHunter PPARalpha complementation, chemiluminescence, 6 h; max response: stronger effect = higher value. The procedure, abridged: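 Enzyme-fragment complementation assay in which ligand-bound PPARalpha translocates and forms an active enzyme that generates chemiluminescence. Cells were plated overnight, exposed to compound for 6 hr at 37 C, and then given detection reagent for 60 min at room temperature.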
Chain of Peroxisome proliferator-activated receptor alpha (Homo sapiens) (Q07869 whole entry, looked up, the tested form may be a part): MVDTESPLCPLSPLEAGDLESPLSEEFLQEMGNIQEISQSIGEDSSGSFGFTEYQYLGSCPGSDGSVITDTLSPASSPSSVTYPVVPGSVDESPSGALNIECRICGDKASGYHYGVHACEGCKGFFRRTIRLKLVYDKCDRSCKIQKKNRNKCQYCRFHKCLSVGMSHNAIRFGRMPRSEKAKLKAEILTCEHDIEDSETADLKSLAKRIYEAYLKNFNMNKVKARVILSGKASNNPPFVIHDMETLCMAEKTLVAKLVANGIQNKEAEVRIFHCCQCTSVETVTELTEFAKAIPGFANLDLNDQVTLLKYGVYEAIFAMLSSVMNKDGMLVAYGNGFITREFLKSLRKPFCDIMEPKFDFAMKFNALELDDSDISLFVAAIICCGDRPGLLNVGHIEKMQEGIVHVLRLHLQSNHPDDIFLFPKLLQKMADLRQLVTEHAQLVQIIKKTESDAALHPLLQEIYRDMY

Assay [10] is described as follows: qHTS assay for small molecule agonists of the antioxidant response element (ARE) signaling pathway measured by Nrf2-dependant transcriptional activity (AID 720636; active = well fitted curve in the direction sought with a large enough effect in the repeat runs; an effect the other way counts as inactive or inconclusive;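 also: HepG2 cells with an ARE-driven luciferase reporter; % of control where 0% means no effect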). The procedure, abridged:
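In HepG2 cells engineered with an Nrf2-responsive luciferase gene, ARE induction was quantified as luminescence after 16 hr compound treatment at 37 C.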

The nature of assay [11]: qHTS assay for small molecule agonists of the antioxidant response element (ARE) signaling pathway measured by Nrf2-dependant transcriptional activity - cell viability counter screen (AID 720653; active = well fitted curve in the direction sought with a large enough effect in the repeat runs; an effect the other way counts as inactive or inconclusive; also: % is scaled to controls: 0 for no effect and ±100 for the full control effect). As to conditions: ARE-bla HepG2 viability, CellTiter-Glo ATP luminescence, 16 h; max response: stronger effect = lower value. The procedure, abridged:
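ARE-bla HepG2 cells treated with compounds for 16 h at 37C; this counter screen measures viability as intracellular ATP by CellTiter-Glo luminescence after 30 min at room temperature.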

Assay [12] in a line: qHTS assay for cell viability of the p53RE-bla HCT-116 cell line (AID 743292). Also: % is scaled to controls: 0 for no effect and ±100 for the full control effect; nearly all actives have a fitted effect of over 55% in size. Put shortly: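 Intracellular ATP of p53RE-bla HCT-116 cells measured by luciferase luminescence following 16 h compound incubation at 37 C; DMSO-only wells served as vehicle controls.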
Assay [13] addresses Nuclear receptor subfamily 1 group I member 2 (Rattus norvegicus) (UniProt Q9R1A7). The experiment in a line: qHTS assay for small molecule activators of the rat pregnane X receptor (rPXR) signaling pathway (AID 651751; call rule not given here; also: 0% is about no effect). The note with it: rPXR reporter cells, luciferase (One-Glo), 24 h.
The nature of assay [14]: qHTS assay for small molecule activators of the human pregnane X receptor (PXR) signaling pathway (AID 720659; call rule not given here; also: 0% is about no effect).
Assay [15] is described as follows: qHTS assay for small molecule antagonists of peroxisome proliferator-activated receptor delta signaling (AID 588535; active = well fitted inhibition curve with a large enough effect in the signal ratio, with a control signal flat, not every such curve was filed as active; the % refers to the signal ratio;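 as to max response: cells co-treated with a PPAR-delta agonist as stimulator during compound exposure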). The note with it: HEK293T PPARd-UAS-bla, beta-lactamase FRET ratio, 18 h; 460 nm channel. Put shortly: (§2)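 Cells were seeded at 4000 per well in assay medium containing 2% charcoal/dextran FBS and held 5 hrs at 37 C. Compounds were then added for 18 hrs. CCF4 substrate was applied for 2 hrs at room temperature before fluorescence reading.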

Assay [16] addresses Peroxisome proliferator-activated receptor delta (Homo sapiens) (UniProt Q03181). The description is as above. The procedure, abridged: as §2
The target in assay [17] is Vitamin D3 receptor (Homo sapiens) (UniProt P11473). The experiment in a line: qHTS assay for small molecule antagonists of vitamin D receptor signaling (AID 588541; calls by dose curve;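 also: receptor activated by calcitriol during compound treatment; series mostly up to about 77 µM; % is scaled to controls: 0 for no effect and ±100 for the full control effect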). Put shortly:
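VDR-UAS-bla HEK293T cells in 2% charcoal-stripped FBS were stimulated with 1-alpha,25-dihydroxyvitamin D3 (3 nM final) plus compound for 16 h at 37 C. The beta-lactamase CCF4 readout was normalized to 50 nM agonist and DMSO, and Hill fits gave IC50.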

Assay [18] shares this target. The experiment in a line: qHTS assay for small molecule agonists of vitamin D receptor signaling (AID 588543; calls by dose curve;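 also: 0% = DMSO basal and 100% = reference agonist control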). Put shortly:
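β-lactamase reporter, VDR-UAS-bla HEK293T, agonist mode. Cells plated 5 h at 37 °C, compound titration 16 h at 37 °C, CCF4 dye 2 h RT, ratio 460/530 nm. Hill fit → EC50, efficacy vs 50 nM 1α,25-(OH)2D3.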

Assay [19] is described as follows: qHTS assay for environmental chemicals that activate the Aryl hydrocarbon Receptor (AhR) signaling pathway (AID 651777). Also: % of control where 0% means no effect; nearly all actives have a fitted effect of over 15% in size. As to conditions: 1A2-DRE human hepatoma cells, luciferase, 24 h; activation: stronger effect = higher value. The procedure, abridged: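 Measured luciferase activity, read 30 min after One-Glo addition at room temperature, from human hepatoma cells bearing a dioxin response element–CYP1A2 promoter reporter and exposed to compound for 24 hr at 37 C.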

Assay [20] is described as follows: qHTS assay for cell viability of HEK293 cells (AID 743288). Also: % is scaled to controls: 0 for no effect and ±100 for the full control effect; nearly all actives have a fitted effect of over 50% in size. The note with it: ATP luminescence (CellTiter-Glo), 18 h; max response: stronger effect = lower value. Put shortly: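 Environmental chemicals tested in qHTS format against parental HEK293 cells; 18 h treatment, 37 C; read-out ATP luminescence (CellTiter-Glo), 30 min RT development.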

Data on 6 compounds can be found in PubChem BioAssay (NCATS).

SMILES strings stand for the structures. Where “and” joins values, the source holds several entries; their conditions need not be identical. Equal values may be shown once. Inconclusive results are not listed. Calls of active or inactive are those of the source. Unless noted, calls follow the shape of the dose curve; as a rule, active = well fitted curve in the direction sought with a large enough effect; inconclusive = small, poorly fitted or top-dose-only effect, or another doubt; inactive = no such curve, though single readings can be large; an effect the other way counts as inactive or inconclusive.

Chain of Nuclear receptor subfamily 1 group I member 2 (Rattus norvegicus) (Q9R1A7 whole entry, looked up): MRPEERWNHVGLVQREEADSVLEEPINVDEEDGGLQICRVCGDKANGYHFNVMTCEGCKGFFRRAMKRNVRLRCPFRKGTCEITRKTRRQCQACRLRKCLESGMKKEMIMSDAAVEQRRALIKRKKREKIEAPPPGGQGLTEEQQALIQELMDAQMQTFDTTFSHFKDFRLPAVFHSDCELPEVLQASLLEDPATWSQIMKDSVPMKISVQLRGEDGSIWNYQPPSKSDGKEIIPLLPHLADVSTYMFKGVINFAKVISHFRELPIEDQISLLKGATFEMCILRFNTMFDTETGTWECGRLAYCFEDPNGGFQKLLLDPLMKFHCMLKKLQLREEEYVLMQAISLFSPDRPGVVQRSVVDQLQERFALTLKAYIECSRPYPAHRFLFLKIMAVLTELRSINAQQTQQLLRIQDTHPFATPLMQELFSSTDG
Chain of Vitamin D3 receptor (Homo sapiens) (P11473 whole entry, looked up): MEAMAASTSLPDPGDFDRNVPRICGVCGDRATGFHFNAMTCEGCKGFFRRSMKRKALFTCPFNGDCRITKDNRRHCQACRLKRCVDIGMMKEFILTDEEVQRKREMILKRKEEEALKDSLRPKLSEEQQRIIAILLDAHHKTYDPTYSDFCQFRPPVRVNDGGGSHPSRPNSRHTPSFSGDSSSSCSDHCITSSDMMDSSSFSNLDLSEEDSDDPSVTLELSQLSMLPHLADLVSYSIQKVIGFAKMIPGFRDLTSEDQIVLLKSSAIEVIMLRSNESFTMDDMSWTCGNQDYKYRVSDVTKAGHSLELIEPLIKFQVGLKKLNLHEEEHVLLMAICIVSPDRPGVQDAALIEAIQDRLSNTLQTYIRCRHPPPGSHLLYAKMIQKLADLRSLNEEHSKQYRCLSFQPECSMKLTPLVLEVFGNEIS
Chain of Peroxisome proliferator-activated receptor delta (Homo sapiens) (Q03181 whole entry, looked up): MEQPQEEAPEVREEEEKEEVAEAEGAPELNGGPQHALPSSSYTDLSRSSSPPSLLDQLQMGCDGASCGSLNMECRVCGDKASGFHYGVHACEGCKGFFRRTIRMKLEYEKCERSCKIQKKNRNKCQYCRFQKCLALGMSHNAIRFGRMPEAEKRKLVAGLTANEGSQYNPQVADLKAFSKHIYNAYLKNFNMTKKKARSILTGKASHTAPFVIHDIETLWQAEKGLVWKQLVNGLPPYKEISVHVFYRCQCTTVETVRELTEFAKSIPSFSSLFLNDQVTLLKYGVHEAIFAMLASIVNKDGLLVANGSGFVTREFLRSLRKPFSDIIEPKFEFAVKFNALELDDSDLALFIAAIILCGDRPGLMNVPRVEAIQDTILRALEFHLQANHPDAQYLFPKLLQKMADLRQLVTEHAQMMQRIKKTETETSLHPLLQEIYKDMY
Chain of Peroxisome proliferator-activated receptor gamma (Homo sapiens) (P37231 whole entry, looked up): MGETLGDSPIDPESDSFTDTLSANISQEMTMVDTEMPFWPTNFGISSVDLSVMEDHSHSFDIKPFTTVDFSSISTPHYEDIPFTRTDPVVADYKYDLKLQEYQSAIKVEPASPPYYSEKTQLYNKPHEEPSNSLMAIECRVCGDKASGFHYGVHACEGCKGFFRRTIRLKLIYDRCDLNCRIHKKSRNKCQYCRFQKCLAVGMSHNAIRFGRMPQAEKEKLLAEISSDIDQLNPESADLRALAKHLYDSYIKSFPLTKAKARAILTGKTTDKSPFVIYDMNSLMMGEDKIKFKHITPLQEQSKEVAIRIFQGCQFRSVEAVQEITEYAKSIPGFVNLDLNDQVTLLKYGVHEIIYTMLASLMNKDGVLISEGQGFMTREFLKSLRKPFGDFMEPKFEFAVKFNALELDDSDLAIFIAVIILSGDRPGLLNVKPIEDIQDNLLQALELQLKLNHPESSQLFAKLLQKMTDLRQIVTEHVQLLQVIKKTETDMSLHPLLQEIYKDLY

On to `C[Si]1(C)N[Si](C)(C)N[Si](C)(C)N1`, for which the compound was classed as inactive in [1] and in assay [14]. For the same compound, the max response in [2] is -6.42%; in [5], -13.1%; in [6], -7.51% (inactive); in assay [9], -0.733% (inactive); in assay [11] it was -8.08% (inactive); in assay [13], 1.59% (inactive). Besides, the Potency result in assay [3], in assay [4], in [10] and in [12] was “inactive” throughout. For the same compound, the values for the activation in assay [7] and in assay [8] were -5.2% (inactive) and -2.89% (inactive), respectively.
For `COCCO`, the max response is 37% in assay [15]; -5.91% and 1.76% in [2]; -8.45% and -6.73% in [5]; -2.01% (inactive) and -0.724% (inactive) in assay [9]; -7.73% (inactive) and 3.37% (inactive) in assay [11]; -2.14% (inactive) and 3.11% (inactive) in assay [20]. The Potency result in assay [16], in assay [17], in [3] and in assay [10] was “inactive” each time. For the same compound, the call in assay [1] and in [18] was inactive. Also, the activation was 0.424% (inactive) and -0.727% (inactive) in assay [7]; -1.11% (inactive) and -0.165% (inactive) in [19].
Regarding `CN(C)Cc1cc(CN(C)C)c(O)c(CN(C)C)c1`, the outcome in assay [1] and in assay [14] was inactive. For the same compound, the max response is -13.7% in assay [2], -16.5% in assay [5], -13.1% (inactive) in assay [6] and 1.59% (inactive) in [13]. Further, the Potency entry in [3], in [4], in [10] and in assay [12] was “inactive” throughout. The figures for the activation in [7], in assay [8] and in assay [19] were -4% (inactive), -0.675% (inactive) and -0.0067% (inactive), respectively.
For the compound `O=C(O)CN(CCO)CCN(CC(=O)O)CC(=O)O`, the max response in assay [15] is 6.54%; in assay [2], -15.4%; in [5], -2.45%; in assay [6], -2.39% (inactive); in assay [20] it was -11.1% (inactive); in assay [13], 1.3% (inactive). The Potency entry in assay [16], in assay [3], in assay [4] and in assay [12] was “inactive” each time. The compound was classed as inactive in [1], in [18] and in [14]. Also, the figures for the activation in [7] and in assay [8] were -0.291% (inactive) and -1.52% (inactive), respectively.
For the compound `CCCCCCCCCC[N+](C)(C)Cc1ccccc1`, the compound was called inactive in assay [1] and in [14]. Also, the Potency entry in assay [4] and in [10] was “inactive” in each case. For the same compound, the max response in assay [5] is 16%; in assay [9], 7.43% (inactive); in [11], -23% (inactive); in assay [20], -27.5% (inactive); in [13], -4.11% (inactive). Also, in [6], the Potency was 35.5 µM (active). Besides, the figures for the activation in [7], in assay [8] and in assay [19] were 6.02% (inactive), 4.29% (inactive) and 0.379% (inactive), respectively.
With `CCCCCCCCCCCCCC(=O)OC`, the max response in assay [15] was -19.8%; in assay [2] it was 0.848%; in assay [5], -10%; in [6], -1.05% (inactive); in assay [9] it was 0.157% (inactive); in assay [11] it was -15.8% (inactive). Further, the max response was 4.18% (inactive) in [20] and 2.49% (inactive) in assay [13]. Further, the Potency result in assay [16], in assay [17], in assay [3], in assay [4] and in [10] was “inactive” each time. In addition, the call in [1] and in [14] was inactive. In addition, the results for the activation in [8] and in assay [19] were 0.501% (inactive) and 0.0228% (inactive), respectively.
